This passage reports growth inhibition results from PubChem BioAssay (NCI).

About 79,000 compounds went through this panel and 15% of them were active in at least one assay; those are over-represented in the sample as a whole. Unmarked numbers belong to inactive results. Active and inactive are the calls of the source. Rule as the data show it: active = growth inhibition above about 70%; inactive = the rest.

Test [1] is described as follows: NCI Yeast Anticancer Drug Screen. Data for the rad50 strain (AID 155).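 Also: 0% = growth of vehicle-only cultures of the same strain.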 The following applies: S. cerevisiae rad50 strain growth inhibition; at 50.0 µM; hits give high values. In short, it runs like this: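 Genetically altered yeast (DNA repair pathway); compound treatment; growth inhibition vs vehicle ctrl.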
A short description of test [2]: NCI Yeast Anticancer Drug Screen. Data for the mec2-1 strain (AID 157). The following applies: S. cerevisiae mec2-1 strain, at 50.0 µM, hits give high values. The method, boiled down:
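Using mec2-1 yeast: add compound, measure growth, express inhibition versus vehicle-treated cultures.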

Test [3] in a line: NCI Yeast Anticancer Drug Screen. Data for the sgs1 mgt1 strain (AID 161).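 Also: 0% = growth of cultures given vehicle only.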 The following applies: S. cerevisiae sgs1 mgt1 strain, at 50.0 µM, hits give high values. In short, it runs like this: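 Yeast cells carrying a defined DNA-repair defect were exposed to test compounds. Growth inhibition was measured relative to vehicle-treated controls.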
Test [4] is described as follows: NCI Yeast Anticancer Drug Screen. Data for the cln2 rad14 strain (AID 165).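 Also: 0% = growth equal to vehicle treated cultures.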 The following applies: S. cerevisiae cln2 rad14 strain, at 50.0 µM, hits give high values. The method, boiled down: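 Yeast strain cln2 rad14, bearing defects in cell cycle control and DNA repair, serves as the test system; values reflect growth inhibition compared with vehicle.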
Test [5] is described as follows: NCI Yeast Anticancer Drug Screen. Data for the bub3 strain (AID 167). The following applies: S. cerevisiae bub3 mutant strain, at 50.0 µM, hits give high values. The method, boiled down: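 Yeast carrying a defined mutation is treated with each compound, and growth is compared with that of vehicle-exposed cells to give inhibition.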
Test [6] in a line: NCI Yeast Anticancer Drug Screen. Data for the mlh1 rad18 strain (AID 175). The following applies: S. cerevisiae mlh1 rad18 strain growth inhibition; at 50.0 µM; hits give high values. In short, it runs like this: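 Steps: expose repair-defective yeast to compound; measure growth; express inhibition against vehicle-treated controls.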

On to `CC1=CC(C)C/C=C/C2C3OC3(C)C(C)C3C(Cc4c[nH]c5ccccc45)NC(=O)C23C(=O)C=CC(=O)C1O` (configuration not stated), for which the growth inhibition in test [1] is 88.4% (active); in test [2], 92.5% (active); in test [3], 92.6% (active); in test [4], 91% (active); in test [5], 91.3% (active); in test [6], 92.1% (active).

On to `O=C(NCCN1CCOCC1)c1ccc2cc(C(=O)N3CC(CCl)c4ccc([N+](=O)[O-])cc43)[nH]c2c1` (configuration not stated), for which the growth inhibition in test [1] was 88.5% (active); in test [2] it was 92.2% (active); in test [3] it was 88% (active); in test [4], 88.8% (active); in test [5] it was 89.8% (active); in test [6] it was 89.9% (active).

Turning to `CC(C)NC(C)C(C)c1ccccc1` (configuration not stated), the growth inhibition in test [1] was 5.95%; in test [2], -3.15%; in test [3] it was 0.1%; in test [4] it was -11.9%; in test [5], -10.2%; in test [6] it was 11%.

Regarding `CCS(=O)(=O)CCN1C(=O)CN=C(c2ccccc2F)c2cc(Cl)ccc21`, the growth inhibition in test [1] is 27.6%; in test [2], 6%; in test [3], 20.8%; in test [4] it was 12.4%; in test [5], -0.7%; in test [6], 16.4%.

`COc1c2c(nc3ccccc13)-c1cc3c(c(=O)n1C2)COC(=O)C3(O)CC(=O)N1CCOCC1` (configuration not stated): the growth inhibition in test [1] is 9.5%; in test [2], -4.25%; in test [3], 0.2%; in test [4] it was 52.5%; in test [5] it was -6.5%; in test [6] it was 6.35%.

Take `CC1(C)OP(=O)(O)C=C1[Se]c1ccccc1`: the growth inhibition in test [1] is 19.2%; in test [2] it was 11.2%; in test [3], 24.4%; in test [4], 4.95%; in test [5] it was -3.2%; in test [6], 26.6%.

Turning to `[CH3][Sn]([c]1ccccc1)[c]1ccccc1`, the growth inhibition in test [1] was -4.15%; in test [2], 2.5%; in test [3] it was 2.45%; in test [4], -11%; in test [5], 1.2%; in test [6], -21.4%.

With `CN(C)P(=S)(N(C)C)N1CCOCC1`, the growth inhibition in test [1] is -7.6%; in test [2], -13.3%; in test [3], 6.55%; in test [4], -16.8%; in test [5], -28.3%; in test [6], -9%.

On to `C=C[CH2][Sn]([CH2]C=C)([c]1ccccc1)[c]1ccccc1`, for which the growth inhibition in test [1] is 47.6%; in test [2] it was 18.6%; in test [3], 28.8%; in test [4], 6.7%; in test [5] it was -7.55%; in test [6], 16.4%.

As to `O=C(O)c1ccc(Cl)c(Cl)c1`, the growth inhibition in test [1] is 1.7%; in test [2] it was -5.4%; in test [3], 3.9%; in test [4], -14.2%; in test [5], 5.95%; in test [6], 0.45%.

As for `CCC1(CC)C(=O)N(C)P(=O)(Oc2ccccc2)N(C)C1=O`, the growth inhibition is 5.7% in test [1]; 15.4% in test [2]; 9.3% in test [3]; 1.6% in test [4]; 7.1% in test [5]; 4.6% in test [6].

As to `CC(COC(=O)NCc1ccc(Cl)cc1Cl)OC(N)=O` (configuration not stated), the growth inhibition in test [1] was 2.6%; in test [2], 0.35%; in test [3], 4.25%; in test [4] it was -12.8%; in test [5], -5%; in test [6] it was -8.65%.

Regarding `ClCCn1c(/C=C/c2nc3ccccc3n2CCCl)nc2ccccc21`, the growth inhibition was 26.1% in test [1]; 5.8% in test [2]; 6.1% in test [3]; -32.1% in test [4]; -3.65% in test [5]; 20.6% in test [6].

Take `CN(C)CCc1ccc(Cl)cc1Cl`: the growth inhibition is 11.1% in test [1]; 14.3% in test [2]; -2.5% in test [3]; 6.6% in test [4]; 3.75% in test [5]; 22.4% in test [6].

As for `CCOP(=O)(CC)C(Cl)(Cl)Cl` (configuration not stated), the growth inhibition in test [1] was 2.4%; in test [2], -18.5%; in test [3], -5.95%; in test [4], -24.1%; in test [5], 6.05%; in test [6], -2.2%.

With `O=[N+]([O-])c1ccc(Cl)c([N+](=O)[O-])c1`, the growth inhibition is 99.2% (active) in test [1]; 98.5% (active) in test [2]; 99.2% (active) in test [3]; 96.3% (active) in test [4]; 98.7% (active) in test [5]; 99.2% (active) in test [6].

As to `CC(C)CC1N=C(N(C)N=O)OP1(=O)NNc1ncccn1` (configuration not stated), the growth inhibition in test [1] was -5.5%; in test [2] it was -14.9%; in test [3], -15.4%; in test [4] it was 6.65%; in test [5], 13.8%; in test [6], 13.9%.

As to `CNC(C)(C)Cc1ccc(Cl)cc1`, the growth inhibition is 33.5% in test [1]; 10.8% in test [2]; 27.9% in test [3]; 24.9% in test [4]; 4.6% in test [5]; -0.45% in test [6].

Consider `COc1ccc2c(c1O)[C@@]13CCN(C)[C@@H](C2)[C@H]1CC(C)C(=O)C3` (some centres not stated), for which the growth inhibition in test [1] is 5.65%; in test [2] it was -30.6%; in test [3], 8.55%; in test [4] it was 17.2%; in test [5] it was -0.6%; in test [6], -2.5%.

`CN1CCN(C)C(N2CCOCC2)C(C)(C)C1` (configuration not stated): the growth inhibition in test [1] is 15.4%; in test [2], -4.2%; in test [3], -8.15%; in test [4] it was -9.45%; in test [5], 0.85%; in test [6] it was 2.85%.

As for `NC1CCCCC1.[O]=[Ge].[O]=[Ge].[O]=[Ge][OH].[O]=[Ge][OH]`, the growth inhibition was -26.9% in test [1]; -10.9% in test [2]; -10.8% in test [3]; 13.1% in test [4]; 12.9% in test [5]; 4.95% in test [6].

On to `N#CS.N=C=S.N=C=S.[Cu+2].[NH2-].[NH2-].[NH2-].[NH2-].c1ccc2ncccc2c1`, for which the growth inhibition is -10.4% in test [1]; -16.6% in test [2]; -24.2% in test [3]; 26.2% in test [4]; -9.6% in test [5]; -12.5% in test [6].
